Source: PubChem BioAssay (EPA / NIEHS)
Records with an inconclusive call do not appear. Activity calls are given as the source filed them. Rule for the calls, unless noted: active = hit-call score of the fitted dose curve at least 0.9, where 1 is the maximum; inactive = score below 0.9.

Tests used:
[1] = target: Oxysterols receptor LXR-beta (Homo sapiens) (UniProt P55055); assay: ATG_LXRb_TRANS: Attagene TRANS-FACTORIAL HepG2 Assay for human Liver X Receptor beta (LXRb) (AID 2282981; active = hit-call score of the fitted dose curve at least 0.9, where 1 is the maximum); details: HepG2 Attagene TRANS GAL4-LXRb reporter, mRNA
Chain of Oxysterols receptor LXR-beta (Homo sapiens) (P55055 whole entry, looked up, the tested form may be a part): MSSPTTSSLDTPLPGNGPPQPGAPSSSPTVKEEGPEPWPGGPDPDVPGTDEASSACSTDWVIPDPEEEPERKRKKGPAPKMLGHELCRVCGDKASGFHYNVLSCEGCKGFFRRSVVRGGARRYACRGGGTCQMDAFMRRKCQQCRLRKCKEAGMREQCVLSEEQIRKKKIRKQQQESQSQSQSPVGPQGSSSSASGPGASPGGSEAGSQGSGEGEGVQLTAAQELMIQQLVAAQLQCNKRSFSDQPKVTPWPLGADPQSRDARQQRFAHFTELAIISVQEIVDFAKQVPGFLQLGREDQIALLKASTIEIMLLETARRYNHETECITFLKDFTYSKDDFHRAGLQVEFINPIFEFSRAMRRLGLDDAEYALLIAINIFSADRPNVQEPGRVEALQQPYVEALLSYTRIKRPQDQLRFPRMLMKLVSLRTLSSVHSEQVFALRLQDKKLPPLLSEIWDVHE
Procedure, shortened: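 Measures induction of a Gal4-driven reporter transcript in HepG2 cells expressing an exogenous LXRb-Gal4 fusion. Cells are exposed to compound for 24 h before RNA isolation and RT-PCR with capillary electrophoresis detection.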

[2] = target: Hepatocyte nuclear factor 4-alpha (Homo sapiens) (UniProt P41235); assay: ATG_HNF4a_TRANS: Attagene TRANS-FACTORIAL HepG2 Assay for human Hepatocyte Nuclear Factor 4 alpha (HNF4a) (AID 2282982; active = hit-call score of the fitted dose curve at least 0.9, where 1 is the maximum); details: HepG2 HNF4a transactivation reporter, mRNA readout
Chain of Hepatocyte nuclear factor 4-alpha (Homo sapiens) (P41235 whole entry, looked up, the tested form may be a part): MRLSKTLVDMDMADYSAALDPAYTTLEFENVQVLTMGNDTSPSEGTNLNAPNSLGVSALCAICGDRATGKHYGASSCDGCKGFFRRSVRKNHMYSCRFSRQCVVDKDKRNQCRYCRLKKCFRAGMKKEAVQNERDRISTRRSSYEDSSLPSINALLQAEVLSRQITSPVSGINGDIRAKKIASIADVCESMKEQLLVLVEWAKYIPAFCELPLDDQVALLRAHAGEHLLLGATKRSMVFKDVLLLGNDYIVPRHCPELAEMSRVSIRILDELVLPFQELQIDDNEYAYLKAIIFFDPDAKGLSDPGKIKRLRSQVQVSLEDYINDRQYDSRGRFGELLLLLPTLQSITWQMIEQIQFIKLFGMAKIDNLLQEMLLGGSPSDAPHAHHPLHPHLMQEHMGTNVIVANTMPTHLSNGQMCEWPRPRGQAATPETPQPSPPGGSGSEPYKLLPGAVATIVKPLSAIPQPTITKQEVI
Procedure, shortened: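 In this trans-factorial format, a chimeric HNF4a-GAL4 fusion drives a GAL4-UAS reporter in transfected HepG2 liver cells. After 24 h treatment, reporter mRNA induction is measured by RT-PCR with capillary electrophoresis, relative to DMSO.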

[3] = ATG_M_06_TRANS: Attagene TRANS-FACTORIAL HepG2 Assay for M06 Transcription Factor (Internal Marker) (AID 2282983; active = hit-call score of the fitted dose curve at least 0.9, where 1 is the maximum); details: HepG2 Attagene TRANS M06 internal marker reporter
Procedure, shortened: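 Multi-reporter-transfected HepG2, 24 h treatment; reporter transcripts quantified via RT-PCR, primer-extension labelling and CE. DMSO-normalized gain-of-signal fit.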

[4] = ATG_M_32_TRANS: Attagene TRANS-FACTORIAL HepG2 Assay for M32 Transcription Factor (Internal Marker) (AID 2282984; active = hit-call score of the fitted dose curve at least 0.9, where 1 is the maximum;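 note: transcript level of a background control reporter unit measured by RT-PCR and capillary electrophoresis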); details: HepG2 Attagene TRANS M32 internal marker reporter
Procedure, shortened: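 After 24 h dosing of transfected HepG2 cells, total RNA was reverse-transcribed, reporter sequences PCR-amplified, 6-FAM labelled by primer extension and HpaI-digested before capillary electrophoresis. Signal increase over DMSO was fitted.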

[5] = target: Nuclear respiratory factor 1 (Homo sapiens) (UniProt Q16656); assay: ATG_NRF1_CIS: Attagene CIS-FACTORIAL HepG2 Assay for human Nuclear Respiratory Factor 1 (NRF1) Orphan Gene (AID 2282987); details: HepG2 NRF1 cis-element reporter, Attagene multiplex; actives raise or lower the signal
Chain of Nuclear respiratory factor 1 (Homo sapiens) (Q16656 whole entry, looked up): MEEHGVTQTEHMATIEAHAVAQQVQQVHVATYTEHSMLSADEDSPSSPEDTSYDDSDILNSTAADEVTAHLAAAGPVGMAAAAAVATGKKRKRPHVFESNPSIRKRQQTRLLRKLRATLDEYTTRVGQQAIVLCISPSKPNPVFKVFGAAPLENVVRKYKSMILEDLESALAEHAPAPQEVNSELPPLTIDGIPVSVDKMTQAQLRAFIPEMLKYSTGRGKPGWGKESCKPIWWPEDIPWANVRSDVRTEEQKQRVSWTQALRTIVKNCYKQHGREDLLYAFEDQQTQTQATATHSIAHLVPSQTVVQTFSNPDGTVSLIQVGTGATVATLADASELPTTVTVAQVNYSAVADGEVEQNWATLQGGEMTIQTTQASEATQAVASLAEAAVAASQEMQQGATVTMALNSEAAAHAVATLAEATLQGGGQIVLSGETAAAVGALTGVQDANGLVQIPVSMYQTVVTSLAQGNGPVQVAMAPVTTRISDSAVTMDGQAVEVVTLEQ
Procedure, shortened: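 HepG2 cells transiently transfected with multiple reporter transcription units under cis-regulatory promoter control, so endogenous transcription-factor activity is read. After 24 h compound exposure, reporter mRNA quantified by RT-PCR, fluorescent labelling, HpaI digestion and capillary electrophoresis; bidirectional fitting versus DMSO.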

[6] = ATG_NFI_CIS: Attagene CIS-FACTORIAL HepG2 Assay for human Nuclear Factor I (NFI) (AID 2282989); details: HepG2 cis-regulatory reporter, NFI response element transcription; actives raise or lower the signal
Procedure, shortened: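 Endogenous TF activity in HepG2 cells transiently transfected with cis-element-driven multiplexed reporter units, read 24 h after dosing. Reporter mRNA quantified by RT-PCR, 6-FAM labelling, HpaI digestion and capillary electrophoresis; bidirectional fit versus DMSO.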

[7] = target: Myc proto-oncogene protein (Homo sapiens) (UniProt P01106); assay: ATG_Myc_CIS: Attagene CIS-FACTORIAL HepG2 Assay for human Myelocytomatosis (Myc) Proto-Oncogene Transcription Factor (AID 2282990); details: HepG2, Attagene cis-reporter transcription factor activity; actives raise or lower the signal
Chain of Myc proto-oncogene protein (Homo sapiens) (P01106 whole entry, looked up): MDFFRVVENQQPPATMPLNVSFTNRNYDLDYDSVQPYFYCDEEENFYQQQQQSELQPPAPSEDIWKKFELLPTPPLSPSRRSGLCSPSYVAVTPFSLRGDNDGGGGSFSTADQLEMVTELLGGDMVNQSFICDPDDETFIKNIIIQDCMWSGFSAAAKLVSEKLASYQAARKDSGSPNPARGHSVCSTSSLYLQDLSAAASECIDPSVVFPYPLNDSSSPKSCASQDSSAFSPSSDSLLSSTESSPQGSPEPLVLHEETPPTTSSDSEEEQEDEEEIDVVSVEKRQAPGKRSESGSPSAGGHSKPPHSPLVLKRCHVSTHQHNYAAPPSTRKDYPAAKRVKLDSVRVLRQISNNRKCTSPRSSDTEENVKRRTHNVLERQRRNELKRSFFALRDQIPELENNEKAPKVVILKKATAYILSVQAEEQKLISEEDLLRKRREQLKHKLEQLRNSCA
Procedure, shortened: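 Multiplexed cis-reporter transcription in HepG2 cells after 24 h chemical treatment. Reporter mRNA measured by RT-PCR and capillary electrophoresis fluorescence; activity fitted bidirectionally against DMSO control.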

[8] = ATG_NF_kB_CIS: Attagene CIS-FACTORIAL HepG2 Assay for human Nuclear Factor Kappa B (NF-kB) (AID 2282991); details: HepG2 Attagene cis-factorial NF-kB reporter mRNA; actives raise or lower the signal
Procedure, shortened: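 HepG2 cells transiently transfected with multiplexed cis-element reporter units measuring endogenous transcription factor activity; reporter mRNA read 24 h after dosing by RT-PCR, fluorescent labelling, HpaI digestion and capillary electrophoresis. Bidirectional fit against DMSO baseline.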

[9] = ATG_NRF2_ARE_CIS: Attagene CIS-FACTORIAL HepG2 Assay for human Nuclear Factor Erythroid 2 Related Factor 2 (NFR2) response to Antioxidant Response Elements (ARE) (AID 2282992); details: HepG2 Attagene ARE/NRF2 reporter, transcription factor activity; actives raise or lower the signal
Procedure, shortened: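 Endogenous transcription factor activity read out as reporter transcript levels (RT-PCR plus capillary electrophoresis, fluorescence) in transiently transfected HepG2 cells. Measured at 24 h after dosing; gain or loss of signal fitted versus DMSO.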

[10] = ATG_Oct_MLP_CIS: Attagene CIS-FACTORIAL HepG2 Assay for human Octamer-Binding Transcription Factor (Oct) (AID 2282993); details: HepG2 Attagene cis-factorial Oct reporter, mRNA; actives raise or lower the signal
Procedure, shortened: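 HepG2 cells transiently transfected with cis-element-driven reporter transcription units (endogenous TF activity); 24 h compound exposure. Reporter mRNA quantified by RT-PCR, 6-FAM labelling, HpaI digestion and capillary electrophoresis; bidirectional fit versus DMSO baseline.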

[11] = target: Cellular tumor antigen p53 (Homo sapiens) (UniProt P04637); assay: ATG_p53_CIS: Attagene CIS-FACTORIAL HepG2 Assay for human p53 Transcription Factor (AID 2282994); details: HepG2 p53 cis-element reporter, Attagene mRNA; actives raise or lower the signal
Chain of Cellular tumor antigen p53 (Homo sapiens) (P04637 whole entry, looked up): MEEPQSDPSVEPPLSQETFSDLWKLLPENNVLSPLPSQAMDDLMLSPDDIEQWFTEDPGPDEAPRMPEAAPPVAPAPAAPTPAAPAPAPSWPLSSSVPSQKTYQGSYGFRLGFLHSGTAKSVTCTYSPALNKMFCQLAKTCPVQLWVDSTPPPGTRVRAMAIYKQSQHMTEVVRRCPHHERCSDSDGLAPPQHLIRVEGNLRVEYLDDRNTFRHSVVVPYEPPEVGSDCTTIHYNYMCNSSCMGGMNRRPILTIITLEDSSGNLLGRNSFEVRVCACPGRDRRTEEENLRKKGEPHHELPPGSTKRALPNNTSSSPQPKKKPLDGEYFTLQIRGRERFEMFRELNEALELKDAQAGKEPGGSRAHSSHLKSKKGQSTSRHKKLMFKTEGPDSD
Procedure, shortened: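 Endogenous p53 activity read in transiently transfected HepG2 from a cis-element-driven reporter transcript after 24 h exposure. RNA reverse-transcribed, PCR-amplified, fluorescently labelled and sized by capillary electrophoresis; gain or loss fitted against DMSO baseline.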

[12] = target: Oxysterols receptor LXR-alpha (Homo sapiens) (UniProt Q13133); assay: ATG_LXRa_TRANS: Attagene TRANS-FACTORIAL HepG2 Assay for human Liver X Receptor alpha (LXRa) (AID 2282980; active = hit-call score of the fitted dose curve at least 0.9, where 1 is the maximum); details: HepG2 Attagene TRANS reporter, LXRa transactivation
Chain of Oxysterols receptor LXR-alpha (Homo sapiens) (Q13133 whole entry, looked up, the tested form may be a part): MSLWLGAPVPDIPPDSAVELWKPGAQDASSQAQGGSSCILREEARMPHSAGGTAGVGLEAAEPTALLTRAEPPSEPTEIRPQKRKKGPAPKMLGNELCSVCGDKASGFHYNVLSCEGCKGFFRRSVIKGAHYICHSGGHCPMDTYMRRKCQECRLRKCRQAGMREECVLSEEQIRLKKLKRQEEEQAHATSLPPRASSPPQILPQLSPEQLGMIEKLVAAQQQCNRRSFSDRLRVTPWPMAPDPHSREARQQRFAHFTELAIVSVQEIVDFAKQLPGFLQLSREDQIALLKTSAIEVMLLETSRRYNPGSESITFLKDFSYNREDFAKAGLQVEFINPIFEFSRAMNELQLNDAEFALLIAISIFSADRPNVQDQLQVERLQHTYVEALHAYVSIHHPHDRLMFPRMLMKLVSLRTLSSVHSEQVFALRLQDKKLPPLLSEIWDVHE
Procedure, shortened: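 In this multiplexed TRANS system, compounds act on HepG2 cells carrying GAL4-UAS reporter units and a receptor-GAL4 fusion for 24 h. Induced reporter RNA is amplified, fluorescently labelled and sized by capillary electrophoresis, with DMSO as baseline.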

[13] = target: Nuclear receptor subfamily 4 group A member 2 (Homo sapiens) (UniProt P43354); assay: ATG_NURR1_TRANS: Attagene TRANS-FACTORIAL HepG2 Assay for human Nuclear Receptor Related Protein 1 (NURR1) (AID 2282985; active = hit-call score of the fitted dose curve at least 0.9, where 1 is the maximum); details: HepG2 Attagene TRANS reporter, mRNA readout
Chain of Nuclear receptor subfamily 4 group A member 2 (Homo sapiens) (P43354 whole entry, looked up, the tested form may be a part): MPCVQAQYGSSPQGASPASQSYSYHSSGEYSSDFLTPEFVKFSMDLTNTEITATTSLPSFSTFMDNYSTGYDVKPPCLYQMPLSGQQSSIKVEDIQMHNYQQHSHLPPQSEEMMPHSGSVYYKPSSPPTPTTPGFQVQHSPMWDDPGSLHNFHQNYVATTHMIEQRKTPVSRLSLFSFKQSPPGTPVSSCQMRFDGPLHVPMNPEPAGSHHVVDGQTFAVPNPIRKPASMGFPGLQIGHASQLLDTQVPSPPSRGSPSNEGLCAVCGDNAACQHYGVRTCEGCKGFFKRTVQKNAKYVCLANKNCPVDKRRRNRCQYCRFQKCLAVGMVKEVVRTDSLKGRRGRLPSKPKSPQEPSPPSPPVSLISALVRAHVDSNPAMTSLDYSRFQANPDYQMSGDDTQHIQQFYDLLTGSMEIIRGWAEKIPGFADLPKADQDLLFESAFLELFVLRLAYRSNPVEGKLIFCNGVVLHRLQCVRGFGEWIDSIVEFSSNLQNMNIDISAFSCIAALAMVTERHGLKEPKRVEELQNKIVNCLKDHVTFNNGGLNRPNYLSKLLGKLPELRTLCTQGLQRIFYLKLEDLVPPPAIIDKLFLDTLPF
Procedure, shortened: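 Chimeric NR-Gal4 fusion activity measured in HepG2 after 24 h treatment. Reporter transcripts detected by RT-PCR and capillary electrophoresis fluorescence; positive-direction curve fitting against DMSO.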

[14] = target: Transcriptional activator Myb (Homo sapiens) (UniProt P10242); assay: ATG_Myb_CIS: Attagene CIS-FACTORIAL HepG2 Assay for human Myeloblastosis (Myb) Proto-Oncogene Transcription Factor (AID 2282986); details: HepG2 Attagene CIS-FACTORIAL Myb reporter transcription; actives raise or lower the signal
Chain of Transcriptional activator Myb (Homo sapiens) (P10242 whole entry, looked up): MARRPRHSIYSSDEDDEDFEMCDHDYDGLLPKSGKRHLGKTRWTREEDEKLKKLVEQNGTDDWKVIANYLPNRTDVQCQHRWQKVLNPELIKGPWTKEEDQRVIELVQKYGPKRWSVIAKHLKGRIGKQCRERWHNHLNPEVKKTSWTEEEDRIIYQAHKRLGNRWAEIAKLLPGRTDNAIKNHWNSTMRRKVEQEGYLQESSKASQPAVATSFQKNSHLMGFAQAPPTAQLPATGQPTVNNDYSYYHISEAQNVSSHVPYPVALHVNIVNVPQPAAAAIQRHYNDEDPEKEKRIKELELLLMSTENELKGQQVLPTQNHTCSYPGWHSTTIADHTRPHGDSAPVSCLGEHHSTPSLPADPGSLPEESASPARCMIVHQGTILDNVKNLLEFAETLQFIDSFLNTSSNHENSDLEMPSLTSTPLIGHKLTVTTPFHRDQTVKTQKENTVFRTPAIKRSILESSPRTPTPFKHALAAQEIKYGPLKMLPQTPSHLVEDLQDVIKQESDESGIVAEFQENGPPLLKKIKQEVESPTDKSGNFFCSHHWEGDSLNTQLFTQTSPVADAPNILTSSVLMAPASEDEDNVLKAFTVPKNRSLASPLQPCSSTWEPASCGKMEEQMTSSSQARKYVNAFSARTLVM
Procedure, shortened: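 HepG2 cells were transiently transfected with cis-regulated multiple reporter transcription units reflecting endogenous Myb activity, then exposed to compound for 24 hours. Reporter mRNA was measured by RT-PCR with capillary electrophoresis; bidirectional fitting versus DMSO baseline.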

Measured: AC50

NNc1nc(-c2ccc(N)cc2)cs1
not listed: [12] | [13] | [14]
inactive: all other assays above

CCC/C=C/C=O
inactive: [12] | [13] | [14] | [5] | [6] | [7] | [10]
active: [9] 30.5 µM

CCC(=O)OCCC(C)CCC=C(C)C (stereo not given)
active: [9] 63.9 µM
not listed: [3] | [6] | [12]
inactive: all other assays above

Clc1cccc(Cl)n1
not listed: [3] | [12] | [13]
inactive: all other assays above

CCCCCCCCC
not listed: [3] | [12] | [13]
inactive: all other assays above

C=C(C)[C@@H]1CC[C@@H](C)C[C@@H]1O
not listed: [2] | [8] | [12] | [13] | [14]
inactive: all other assays above

CC(C)=CCCC(C)=CCCC(C)=CCO
active: [9] 18.8 µM
not listed: [2] | [3] | [4] | [8] | [12]
inactive: all other assays above

CCCCCCCCCCCCCCCC(=O)OC[C@H](O)[C@H]1OC(=O)C(O)=C1O
active: [9] 66.8 µM
not listed: [12] | [13]
inactive: all other assays above

Fc1c(F)c(F)c(Br)c(F)c1F
not listed: [2] | [4] | [12]
inactive: all other assays above

O=C(O)CN(CCN(CC(=O)O)CC(=O)O)CCN(CC(=O)O)CC(=O)O
not listed: [12]
inactive: all other assays above

CCC(C(=O)NC(N)=O)c1ccccc1 (stereo not given)
not listed: [2] | [12] | [13]
inactive: all other assays above

Sc1nc(S)nc(S)n1
not listed: [4] | [12]
inactive: all other assays above

Cc1ccc(S)cc1
active: [11] 65.1 µM
not listed: [12] | [13]
inactive: all other assays above

CC1=CC(=O)NS(=O)(=O)O1
not listed: [4] | [11] | [12] | [13]
inactive: all other assays above

CC1CCC2CC1C2(C)C (stereo not given)
not listed: [3] | [4] | [6] | [12] | [13]
inactive: all other assays above
